# GALR2 ag: agonists of human galanin receptor 2 (GALR2); GALR2-expressing cells, agonist activation read-out; AID 803; O43603; activation, % (concentration not given with the values); 0.48% of 140,000 active; in the data active = activation above about 5%, passing the limit was not always enough
# CD11b adhes inh: blocks human CD11b/CD18 adhesion to fibrinogen; inhibition, % at 10 µM; 0.54% of 93,000 active; AID 1497; K562 CD11b/CD18 adhesion to fibrinogen, ATPlite luminescence; Mn2+ added to activate the integrin;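 active = primary inhibition of 50% or more at 10 µM, then 40% or more on retest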
# S1P2 agonist: S1P2 (human) receptor agonism; O95136; S1P2-expressing cell line, agonist reporter read-out; activation, % at 4.5 µM; 0.46% of 97,000 active; AID 729; in the data active = activation above about 16%
# Target sequence (O95136 whole entry, looked up): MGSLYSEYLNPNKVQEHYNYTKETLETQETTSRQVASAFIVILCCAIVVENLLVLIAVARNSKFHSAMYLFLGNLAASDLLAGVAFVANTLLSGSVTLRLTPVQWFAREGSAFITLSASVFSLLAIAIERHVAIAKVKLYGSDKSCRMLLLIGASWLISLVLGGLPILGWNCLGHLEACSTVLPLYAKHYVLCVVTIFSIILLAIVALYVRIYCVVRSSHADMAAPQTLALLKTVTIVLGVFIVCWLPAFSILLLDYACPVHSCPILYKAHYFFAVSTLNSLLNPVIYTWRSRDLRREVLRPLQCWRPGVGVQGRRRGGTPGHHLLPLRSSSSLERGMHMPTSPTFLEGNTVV
# GALR2 blocker: GALR2 (human) receptor antagonism; inhibition, % at 4 µM; GALR2-expressing cells, antagonist mode; O43603; AID 828; 0.39% of 140,000 active; in the data active = inhibition above about 27%;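 also: cells stimulated with galanin 1-16 at roughly its EC80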
# CD11b adhes enh: enhancers of human CD11b/CD18 binding to fibrinogen; P05107+P11215; activation, % at 10 µM; K562 CD11b/CD18 adhesion to fibrinogen, ATPlite luminescence; AID 1499; 0.07% of 93,000 active;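 active = 10 µM primary screen giving 50% or more activity, confirmed by 40% or more on retest at that dose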
# S1P2 blocker: S1P2 (human) receptor antagonism; AID 736; 0.21% of 97,000 active; O95136; cell-based S1P2 antagonist assay, inhibition at 5 uM; inhibition, % at 5 µM; in the data active = inhibition above about 45%;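 also: CRE beta-lactamase reporter cells expressing human S1P2 stimulated with S1P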
# Hits are given with their value; n = inactive; x = no result shown. Sampled rows, rich in hits. Any-hit rate of the full collection: about 1.4%.
SMILES,GALR2 ag,CD11b adhes inh,S1P2 agonist,GALR2 blocker,CD11b adhes enh,S1P2 blocker
Cc1ccc(/C=C2/NC(=O)N(Cc3ccc(Br)cc3)C2=O)o1,6.1,x,x,n,x,x
COc1ccc(OC)c(N=c2oc3cc(O)ccc3cc2C(N)=O)c1,5.3,n,n,n,n,n
COc1ccccc1Oc1ccc(S(=O)(=O)NCc2ccccn2)cc1,n,68,n,n,n,n
C=C(C)CNC(=S)N/N=C1\CCCCc2ccccc21,6.1,n,x,n,n,x
CCNCCNc1ccc(Cl)cc1[N+](=O)[O-],n,x,n,n,x,n
CCCn1nc([N+](=O)[O-])c(C(C#N)c2nc3ccccc3o2)c(Cl)c1=O (stereo not drawn),n,99,x,n,n,x
O=C(NCCN1CCc2ccccc2C1)C1CC(=O)N(C2CCCC2)C1 (stereo not drawn),n,x,n,n,x,n
O=C(CNC(=O)c1ccc2c(c1)OCCO2)N/N=C/c1ccc(O)cc1O,n,n,x,n,n,x
COc1ccc(CCNCc2ccc(OCc3ccc(Cl)nc3)c(OC)c2)cc1OC,n,n,n,n,n,n
COc1ccc2cc(/C=N/NC(=O)CN(c3ccccc3)S(=O)(=O)c3ccccc3)c(Cl)nc2c1,6.5,x,x,n,x,x
CC1=NN(C(=O)c2csc(C)c2)C(O)(C(F)(F)F)C1 (stereo not drawn),n,n,n,n,n,n
COc1ccc2cc(C(c3nnnn3C3CCCCC3)N3CCCCCC3)c3nnnn3c2c1 (stereo not drawn),13.1,x,n,n,x,n
CN(CCO)C(=O)c1cccc2c1-c1ccccc1C2=O,n,n,n,n,n,n
Cn1c(SCc2nc(-c3ccccc3)no2)nnc1-c1ccco1,n,x,n,n,x,n
Cc1c(/C=N/n2cnnc2)c2ccccc2n1CCOc1ccc(Cl)cc1,n,n,n,n,n,n
O=C(O)CCS(=O)(=O)c1nc(-c2cccs2)cc(C(F)(F)F)n1,n,n,n,n,n,n
Cn1cccc1Cc1nnc(SCC(=O)Nc2ccccc2)n1-c1ccc(F)cc1,n,n,x,n,n,x
CCOC(=O)C1=C(Cc2ccc(C)cc2)C(=O)c2ccccc2C1=O,n,90.2,n,n,n,n
CC1=NN(C(=O)c2ccc(Br)cc2)C(O)(C(F)(F)OC(F)(F)F)C1 (stereo not drawn),n,92.7,n,n,n,n
COc1ccc(NC(=O)CNS(=O)(=O)c2ccc(Cl)cc2)cc1OC,n,x,x,n,x,x
CC(C)(C)c1ccc(C(=O)NNC(=O)c2ccc(Cl)cc2)cc1,n,x,x,n,x,x
COc1ccc(-c2cc3nc(C)cc(NCCO)n3n2)cc1,n,n,n,n,n,n
COc1ccc(NC(=O)c2sc3nc(Cc4ccccc4)cc(C(F)(F)F)c3c2N)cc1OC,n,x,x,n,x,x
Cc1cccc(NC(=S)N(C)C2(c3ccccc3Cl)CCCCC2=O)c1 (stereo not drawn),n,n,n,n,n,n
CCOC(=O)c1c(C)nc2c(c1-c1cc(OC)ccc1OC)C(=O)c1ccccc1-2,n,n,n,n,n,n
SMILES,GALR2 ag,CD11b adhes inh,S1P2 agonist,GALR2 blocker,CD11b adhes enh,S1P2 blocker
O=C(Nc1ccc(Cn2cccn2)cc1)c1ccc(COc2ccc(Br)cc2)cc1,n,n,n,n,52,n
O=C(NNC1=C(C(=O)C(F)(F)F)CCC1)c1ccc(Cl)cc1,n,96,n,n,n,n
c1nc(NCC2CCCO2)c2[nH]cnc2n1 (stereo not drawn),n,x,n,n,x,n
C=CCn1c(=O)/c(=C/c2ccc(O)cc2)s/c1=C(/C#N)c1nnc2n1CCCCC2,n,n,n,n,n,n
N#C/C(=C/c1ccc(N2CCCCCC2)o1)c1ccc(F)cc1,n,x,n,37,x,80
CCc1ccc(CNC(=O)c2cc3c(C)nc4ccccc4c3o2)cc1,n,94,n,n,n,n
COc1ccc2c(CSc3nc4nc(C)cc(C)n4n3)cc(=O)oc2c1,n,n,17.2,n,n,n
CC(=O)c1ccc(NC(=O)Nc2cccc(Cl)c2)cc1,n,96.8,n,n,n,n
Cc1ccc(C2C(/C=C3/SC(=S)NC3=O)=C(c3cccs3)Oc3ccccc32)cc1 (stereo not drawn),n,78.0,n,n,n,n
COc1ccc(-c2cc(C(=O)Nc3c(Cl)cc(Cl)cc3Cl)c3ccccc3n2)cc1OC,4.9,x,x,n,x,x
CCOC(=O)CC(=O)CSc1nc(C)cc(C)c1C#N,7.2,n,n,n,n,n
CCCCn1cnc2c([nH]c3ccccc32)c1=O,n,x,n,n,x,n
COc1ccc(C(=O)Nc2ccc(C)cn2)c(OC)c1,n,75.6,n,n,n,n
CCc1cc(/C(Cc2csc(C)n2)=N/O)c(O)cc1O,n,79.5,n,n,n,n
O=C(CSc1nc2ccsc2c(=O)n1-c1ccccc1)N1CCCC1,n,n,n,n,n,n
C/C(=C\C(=O)c1ccc(Br)cc1)NCc1ccc(C)cc1,n,81.0,n,n,n,n
CSCCC(Nc1ncnc2ccc(Br)cc12)C(=O)O (stereo not drawn),n,n,n,n,n,n
COc1ccc2c(c1)c1nc3ccccc3nc1n2CCn1c(=O)oc2ccccc21,n,n,n,n,n,n
COc1cc2c(C)nc(C)c(C#N)c2cc1OC,n,n,20.6,n,n,n
COc1ccc(OC)c(NC(=O)c2cnc3ccccn3c2=O)c1,n,x,n,n,x,n
CCn1nnc(NC(=O)COc2ccc(C3CCCCC3)cc2)n1,n,74,n,n,n,n
COC(=O)C1=C(C)Nc2sc(C(N)=O)c(N)c2C1c1ccncc1 (stereo not drawn),n,x,x,n,x,x
O=C(NCc1ccoc1)c1ccc(NC(=O)c2ccccc2Cl)cc1,n,n,n,28.7,n,n
Fc1ccc(NC(=S)N2CCCC2)cc1Cl,n,x,x,n,x,x
COc1cc(C2NC(=S)NC(O)(C(F)(F)F)C2C(=O)c2cccs2)cc(OC)c1O (stereo not drawn),n,x,x,n,x,x
SMILES,GALR2 ag,CD11b adhes inh,S1P2 agonist,GALR2 blocker,CD11b adhes enh,S1P2 blocker
CC(C)OC(=O)c1cc2ccccc2[nH]1,n,x,n,n,x,n
CC(=O)c1nn(-c2cccc(Br)c2)cc1C(=O)c1ccc(Cl)cc1,7.5,x,x,n,x,x
C=CS(=O)(=O)c1ccc(Oc2ccc(S(=O)(=O)C=C)cc2)cc1,n,x,x,91.0,x,x
N#Cc1c(Cl)nc(SCc2ccccc2)nc1-c1ccccc1,n,74.4,n,n,n,n
CCc1cc2c(CN3CCN(C)CC3)cc(=O)oc2cc1O,n,n,n,n,n,n
CCOC(=O)C1=C(c2ccccc2)NC(SCC(N)=O)=C(C#N)C1c1cccnc1 (stereo not drawn),n,n,n,n,n,n
CCCCC(=O)Nc1ccc(C(=O)N2CCN(c3ccccc3OC)CC2)cc1,n,n,n,n,n,n
NC(=O)c1cc2ccc(O)cc2oc1=NCc1ccccc1,45,x,x,n,x,x

# High-throughput results from PubChem.
